Measurements taken from PubChem BioAssay AID1159580 (chemical genetic matrix, 2015).
Screen size: about 5,500 compounds; about 2,000 (36%) were called active. Not shown: some 18% with an inconclusive outcome. The list shows a part of the results. A number with no mark means an inactive call. Cut-off read from the data, not from the text of the source: active = normalized growth mostly below about 0.91 (no sharp cut-off); inconclusive = no clear call, values can overlap the other calls; inactive = mostly above about 0.92.

Test: chemical genetic growth profiling, strain panel (AID 1159580);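 note: tested at 20 µM; growth read once vehicle control cultures reached saturation at 30 °C; 1 = growth at the plate median or of vehicle wells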
Conditions: growth OD
[1] = S. cerevisiae deletion strains, locus YAL013W, strain DEP1, stronger effect = lower value
[2] = S. cerevisiae deletion strains, locus YBR229C, strain ROT2, stronger effect = lower value
[3] = S. cerevisiae deletion strains, locus YDL101C, strain DUN1, stronger effect = lower value
[4] = S. cerevisiae deletion strains, locus YDR150W, strain NUM1, stronger effect = lower value
[5] = S. cerevisiae deletion strains, locus YEL061C, strain CIN8, stronger effect = lower value
[6] = S. cerevisiae deletion strains, locus YGR078C, strain PAC10, stronger effect = lower value
[7] = S. cerevisiae deletion strains, locus YHR030C, strain SLT2, stronger effect = lower value
[8] = S. cerevisiae deletion strains, locus YHR087W, strain rtc3, stronger effect = lower value
[9] = S. cerevisiae deletion strains, locus YJR043C, strain POL32, stronger effect = lower value
[10] = S. cerevisiae deletion strains, locus YJR075W, strain HOC1, stronger effect = lower value
[11] = S. cerevisiae deletion strains, locus YLR039C, strain RIC1, stronger effect = lower value
[12] = S. cerevisiae deletion strains, locus YLR058C, strain SHM2 (second series), stronger effect = lower value
[13] = S. cerevisiae deletion strains, locus YLR085C, strain ARP6, stronger effect = lower value
[14] = S. cerevisiae deletion strains, locus YLR262C, strain YPT6, stronger effect = lower value
[15] = S. cerevisiae deletion strains, locus YML094W, strain GIM5, stronger effect = lower value
[16] = S. cerevisiae deletion strains, locus YMR219W, strain ESC1, stronger effect = lower value
[17] = S. cerevisiae deletion strains, locus YMR263W, strain SAP30, stronger effect = lower value
[18] = S. cerevisiae deletion strains, locus YMR307W, strain GAS1, stronger effect = lower value
[19] = S. cerevisiae deletion strains, locus YNL153C, strain GIM3, stronger effect = lower value
[20] = S. cerevisiae deletion strains, locus YNL298W, strain CLA4 (second series), stronger effect = lower value
[21] = S. cerevisiae deletion strains, locus YNL322C, strain KRE1, stronger effect = lower value
[22] = S. cerevisiae deletion strains, locus YNR030W, strain Alg12, stronger effect = lower value
[23] = S. cerevisiae deletion strains, locus YPL055C, strain LGE1, stronger effect = lower value
[24] = S. cerevisiae deletion strains, locus YPL241C, strain CIN2, stronger effect = lower value
[25] = S. cerevisiae deletion strains, locus YPR135W, strain CTF4, stronger effect = lower value

SMILES: Cc1c(-c2csc(-c3ccc(Cl)cc3)n2)sc2ccc(Cl)cc12
- normalized growth [1]: 1.03
- normalized growth [2]: 1.03
- normalized growth [3]: 1.05
- normalized growth [4]: 1.01
- normalized growth [5]: 0.996
- normalized growth [6]: 1.04
- normalized growth (S. cerevisiae deletion strains, locus YGR229C, strain SMI1, stronger effect = lower value): 1.03
- normalized growth [7]: 1.07
- normalized growth [8]: 1.03
- normalized growth [9]: 1.04
- normalized growth [10]: 1.02
- normalized growth [11]: 1.07
- normalized growth [12]: 1.05
- normalized growth [13]: 1.05
- normalized growth [14]: 1.09
- normalized growth [15]: 1.04
- normalized growth [16]: 1.04
- normalized growth [17]: 1.02
- normalized growth [18]: 1.07
- normalized growth [19]: 1.02
- normalized growth [20]: 1.09
- normalized growth [21]: 1.04
- normalized growth [22]: 1.04
- normalized growth (S. cerevisiae deletion strains, locus YOL006C, strain TOP1, stronger effect = lower value): 1.1
- normalized growth [23]: 0.999
- normalized growth [24]: 1.03
- normalized growth [25]: 1.07
- normalized growth (S. cerevisiae strains, strain wild type, stronger effect = lower value): 1.04

SMILES: N/C(=N/O)c1cnccc1C(F)(F)F
- normalized growth [1]: 0.987
- normalized growth [2]: 1.01
- normalized growth [3]: 1.01
- normalized growth (S. cerevisiae deletion strains, locus YDL134C, strain PPH21, stronger effect = lower value): 0.999
- normalized growth [4]: 0.986
- normalized growth [5]: 0.998
- normalized growth [6]: 0.994
- normalized growth [7]: 0.978
- normalized growth [8]: 0.986
- normalized growth (S. cerevisiae deletion strains, locus YJL187C, strain SWE1, stronger effect = lower value): 0.991
- normalized growth [9]: 0.993
- normalized growth [10]: 0.993
- normalized growth (S. cerevisiae deletion strains, locus YKL190W, strain CNB1, stronger effect = lower value): 0.997
- normalized growth [11]: 1.04
- normalized growth [12]: 0.993
- normalized growth [13]: 0.976
- normalized growth [14]: 0.99
- normalized growth [15]: 1.05
- normalized growth [16]: 0.996
- normalized growth [17]: 0.977
- normalized growth [18]: 0.958
- normalized growth [19]: 1.01
- normalized growth [20]: 0.996
- normalized growth [21]: 1
- normalized growth [22]: 0.999
- normalized growth [23]: 0.989
- normalized growth [24]: 1.03
- normalized growth [25]: 1.01

SMILES: Cn1ncc(-c2nc(-c3ccc(Cl)cc3)cs2)c1N
- normalized growth (S. cerevisiae deletion strains, locus YAR019C, strain CDC15, stronger effect = lower value): 0.933
- normalized growth (S. cerevisiae deletion strains, locus YBL105C, strain PKC1, stronger effect = lower value): 0.931
- normalized growth (S. cerevisiae deletion strains, locus YBR135W, strain CKS1, stronger effect = lower value): 0.935
- normalized growth (S. cerevisiae deletion strains, locus YBR136W, strain MEC1, stronger effect = lower value): 0.933
- normalized growth (S. cerevisiae deletion strains, locus YBR160W, strain CDC28, stronger effect = lower value): 0.939
- normalized growth (S. cerevisiae deletion strains, locus YDL017W, strain CDC7, stronger effect = lower value): 0.935
- normalized growth (S. cerevisiae deletion strains, locus YDL028C, strain MPS1, stronger effect = lower value): 0.94
- normalized growth [3]: 0.961
- normalized growth (S. cerevisiae deletion strains, locus YDL108W, strain KIN28, stronger effect = lower value): 0.936
- normalized growth (S. cerevisiae deletion strains, locus YDL132W, strain cdc53, stronger effect = lower value): 0.931
- normalized growth (S. cerevisiae deletion strains, locus YDL214C, strain PRR2, stronger effect = lower value): 0.904
- normalized growth (S. cerevisiae deletion strains, locus YDR052C, strain DBF4, stronger effect = lower value): 0.935
- normalized growth (S. cerevisiae deletion strains, locus YDR054C, strain cdc34, stronger effect = lower value): 0.91
- normalized growth (S. cerevisiae deletion strains, locus YDR226W, strain ADK1, stronger effect = lower value): 0.925
- normalized growth (S. cerevisiae deletion strains, locus YDR477W, strain SNF1, stronger effect = lower value): 0.785
- normalized growth (S. cerevisiae deletion strains, locus YER123W, strain YCK3, stronger effect = lower value): 0.921
- normalized growth (S. cerevisiae deletion strains, locus YER133W, strain GLC7, stronger effect = lower value): 0.75
- normalized growth (S. cerevisiae deletion strains, locus YFL009W, strain cdc4, stronger effect = lower value): 0.935
- normalized growth (S. cerevisiae deletion strains, locus YFL029C, strain CAK1, stronger effect = lower value): 0.942
- normalized growth (S. cerevisiae deletion strains, locus YFR003C, strain YPI1, stronger effect = lower value): 0.943
- normalized growth (S. cerevisiae deletion strains, locus YFR019W, strain FAB1, stronger effect = lower value): 0.95
- normalized growth (S. cerevisiae deletion strains, locus YFR028C, strain CDC14, stronger effect = lower value): 0.922
- normalized growth (S. cerevisiae deletion strains, locus YGR040W, strain KSS1, stronger effect = lower value): 0.785
- normalized growth (S. cerevisiae deletion strains, locus YGR052W, strain FMP48, stronger effect = lower value): 0.854
- normalized growth (S. cerevisiae deletion strains, locus YGR092W, strain DBF2, stronger effect = lower value): 0.781
- normalized growth [7]: 0.687 (active)
- normalized growth (S. cerevisiae deletion strains, locus YHR079C, strain IRE1, stronger effect = lower value): 0.822
- normalized growth (S. cerevisiae deletion strains, locus YHR082C, strain KSP1, stronger effect = lower value): 0.897
- normalized growth (S. cerevisiae deletion strains, locus YHR205W, strain SCH9, stronger effect = lower value): 0.798
- normalized growth (S. cerevisiae deletion strains, locus YIL147C, strain SLN1, stronger effect = lower value): 0.936
- normalized growth (S. cerevisiae deletion strains, locus YJL095W, strain BCK1, stronger effect = lower value): 0.729
- normalized growth (S. cerevisiae deletion strains, locus YJL128C, strain PBS2, stronger effect = lower value): 0.987
- normalized growth (S. cerevisiae deletion strains, locus YJL157C, strain FAR1, stronger effect = lower value): 0.879
- normalized growth (S. cerevisiae deletion strains, locus YJR016C, strain ILV3, stronger effect = lower value): 0.934
- normalized growth (S. cerevisiae deletion strains, locus YJR066W, strain TOR1 (second series), stronger effect = lower value): 0.8
- normalized growth (S. cerevisiae deletion strains, locus YJR066W, strain TOR1, stronger effect = lower value): 0.78
- normalized growth (S. cerevisiae deletion strains, locus YKL048C, strain ELM1, stronger effect = lower value): 0.95
- normalized growth (S. cerevisiae deletion strains, locus YKL067W, strain YNK1, stronger effect = lower value): 0.932
- normalized growth (S. cerevisiae deletion strains, locus YKL101W, strain HSL1, stronger effect = lower value): 0.947
- normalized growth (S. cerevisiae deletion strains, locus YKL193C, strain SDS22, stronger effect = lower value): 0.924
- normalized growth (S. cerevisiae deletion strains, locus YKL203C, strain TOR2, stronger effect = lower value): 0.817
- normalized growth (S. cerevisiae deletion strains, locus YLR113W, strain HOG1, stronger effect = lower value): 0.906
- normalized growth (S. cerevisiae deletion strains, locus YLR133W, strain CKI1, stronger effect = lower value): 0.886
- normalized growth (S. cerevisiae deletion strains, locus YLR403W, strain SFP1, stronger effect = lower value): 0.651 (active)
- normalized growth (S. cerevisiae deletion strains, locus YML070W, strain DAK1, stronger effect = lower value): 0.91
- normalized growth (S. cerevisiae deletion strains, locus YMR001C, strain CDC5, stronger effect = lower value): 0.914
- normalized growth (S. cerevisiae deletion strains, locus YMR205C, strain PFK2 (second series), stronger effect = lower value): 0.917
- normalized growth (S. cerevisiae deletion strains, locus YMR277W, strain FCP1, stronger effect = lower value): 0.914
- normalized growth (S. cerevisiae deletion strains, locus YNL006W, strain LST8, stronger effect = lower value): 0.95
- normalized growth (S. cerevisiae deletion strains, locus YNL020C, strain ARK1, stronger effect = lower value): 0.897
- normalized growth (S. cerevisiae deletion strains, locus YNL161W, strain CBK1, stronger effect = lower value): 0.93
- normalized growth (S. cerevisiae deletion strains, locus YNL183C, strain NPR1, stronger effect = lower value): 0.892
- normalized growth (S. cerevisiae deletion strains, locus YNL207W, strain RIO2, stronger effect = lower value): 0.916
- normalized growth (S. cerevisiae deletion strains, locus YNL222W, strain SSU72, stronger effect = lower value): 0.934
- normalized growth (S. cerevisiae deletion strains, locus YNL307C, strain MCK1 (second series), stronger effect = lower value): 0.899
- normalized growth (S. cerevisiae deletion strains, locus YOL078W, strain AVO1, stronger effect = lower value): 0.934
- normalized growth (S. cerevisiae deletion strains, locus YOL136C, strain PFK27, stronger effect = lower value): 0.939
- normalized growth (S. cerevisiae deletion strains, locus YOR061W, strain CKA2, stronger effect = lower value): 0.874
- normalized growth (S. cerevisiae deletion strains, locus YOR119C, strain RIO1, stronger effect = lower value): 0.803
- normalized growth (S. cerevisiae deletion strains, locus YOR231W, strain MKK1, stronger effect = lower value): 0.96
- normalized growth (S. cerevisiae deletion strains, locus YOR329C, strain SCD5, stronger effect = lower value): 0.944
- normalized growth (S. cerevisiae deletion strains, locus YPL031C, strain PHO85, stronger effect = lower value): 0.74
- normalized growth (S. cerevisiae deletion strains, locus YPL153C, strain RAD53, stronger effect = lower value): 0.776
- normalized growth (S. cerevisiae deletion strains, locus YPL204W, strain HRR25, stronger effect = lower value): 0.774
- normalized growth (S. cerevisiae deletion strains, locus YPL209C, strain IPL1, stronger effect = lower value): 0.938
- normalized growth (S. cerevisiae deletion strains, locus YPL256C, strain CLN2, stronger effect = lower value): 0.859 (active)
- normalized growth (S. cerevisiae deletion strains, locus YPR025C, strain CCL1, stronger effect = lower value): 0.944
- normalized growth (S. cerevisiae deletion strains, locus YPR106W, strain ISR1, stronger effect = lower value): 0.955
- normalized growth (S. cerevisiae deletion strains, locus YPR111W, strain DBF20, stronger effect = lower value): 0.959
- normalized growth (S. cerevisiae deletion strains, strain NNK1, stronger effect = lower value): 0.966
- normalized growth (S. cerevisiae deletion strains, strain TSCII, stronger effect = lower value): 0.933
